Data as given in PubChem BioAssay AID1159580 (chemical genetic matrix, 2015).
In all, about 5,500 compounds went through this assay and about 2,000 (36%) were called active. Inconclusive results (about 18%) are left out. Rule as the data show it: active = normalized growth mostly below about 0.91 (no sharp cut-off); inconclusive = no clear call, values can overlap the other calls; inactive = mostly above about 0.92. Some of the results follow.

Assay: chemical genetic growth profiling, strain panel (AID 1159580);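 also: tested at 20 µM; growth read once vehicle control cultures reached saturation at 30 °C; 1 = growth at the plate median or of vehicle wells; lower values mean less growth of the strain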
Conditions: S. cerevisiae deletion strains, growth OD

Measured: normalized growth

CC(C)[C@H](N)C(=O)OCCOCn1cnc2c(=O)[nH]c(N)nc21
inactive: locus YAL021C, strain ccr4, active compounds read low 1.06 | locus YAL026C, strain drs2, active compounds read low 1.02 | locus YAL030W, strain snc1, active compounds read low 1.03 | locus YBL061C, strain skt5, active compounds read low 1.02 | locus YBR009C, strain hhf1, active compounds read low 0.961 | locus YBR023C, strain chs3, active compounds read low 1.02 | locus YBR171W, strain sec66, active compounds read low 1.01 | locus YBR231C, strain swc5, active compounds read low 0.934 | locus YBR279W, strain paf1, active compounds read low 1.02 | locus YCL011C, strain gbp2, active compounds read low 1.01 | locus YCL016C, strain dcc1, active compounds read low 1.05 | locus YCL069W, strain vba3, active compounds read low 1 | locus YCR088W, strain abp1, active compounds read low 1.02 | locus YDL005C, strain med2, active compounds read low 1.02 | locus YDL040C, strain nat1, active compounds read low 0.998 | locus YDR001C, strain nth1, active compounds read low 1.01 | locus YDR069C, strain doa4, active compounds read low 1 | locus YDR137W, strain rgp1, active compounds read low 1.08 | locus YDR159W, strain sac3, active compounds read low 0.94 | locus YDR195W, strain ref2 0.973 | locus YDR297W, strain sur2, active compounds read low 1 | locus YDR334W, strain swr1, active compounds read low 1.01 | locus YDR335W, strain msn5, active compounds read low 1.01 | locus YDR392W, strain spt3, active compounds read low 1.03 | locus YEL003W, strain gim4, active compounds read low 0.996 | locus YEL037C, strain rad23, active compounds read low 1.01 | locus YEL061C, strain CIN8 (second series), active compounds read low 1 | locus YER015W, strain faa2, active compounds read low 1.01 | locus YER016W, strain bim1, active compounds read low 1.05 | locus YER111C, strain swi4, active compounds read low 1.03 | locus YER155C, strain BEM2 (second series), active compounds read low 1.11 | locus YFR010W, strain ubp6, active compounds read low 0.974 | locus YGL167C, strain pmr1, active compounds read low 1.01 | locus YGL173C, strain kem1, active compounds read low 1.01 | locus YGL227W, strain vid30, active compounds read low 1.01 | locus YGL240W, strain doc1, active compounds read low 0.993 | locus YGL253W, strain hxk2, active compounds read low 0.981 | locus YHR013C, strain ard1, active compounds read low 1.02 | locus YHR027C, strain rpn1, active compounds read low 1.01 | locus YHR030C, strain SLT2, active compounds read low 1.07 | locus YHR079C, strain IRE1, active compounds read low 1.07 | locus YHR142W, strain chs7, active compounds read low 0.988 | locus YJL092W, strain hpr5, active compounds read low 1.01 | locus YJL095W, strain BCK1 (second series), active compounds read low 1.04 | locus YJL095W, strain BCK1, active compounds read low 1.02 | locus YJL115W, strain asf1, active compounds read low 1.01 | locus YJL129C, strain trk1, active compounds read low 0.982 | locus YJL154C, strain vps35, active compounds read low 1.01 | locus YJL164C, strain tpk1, active compounds read low 0.995 | locus YJL166W, strain qcr8, active compounds read low 1.03 | locus YJL187C, strain SWE1, active compounds read low 1 | locus YJR066W, strain TOR1, active compounds read low 0.99 | locus YKL160W, strain elf1, active compounds read low 1.06 | locus YKR026C, strain gcn3, active compounds read low 1.01 | locus YKR091W, strain srl3, active compounds read low 1.01 | locus YLL001W, strain dnm1, active compounds read low 0.96 | locus YLL026W, active compounds read low 1.01 | locus YLL041C, strain sdh2, active compounds read low 1.03 | locus YLR027C, strain aat2, active compounds read low 1.01 | locus YLR113W, strain HOG1, active compounds read low 0.977 | locus YLR221C, strain rsa3, active compounds read low 0.96 | locus YLR258W, strain gsy2, active compounds read low 1.03 | locus YLR262C, strain YPT6 (second series), active compounds read low 1.01 | locus YLR320W, strain mms22, active compounds read low 0.971 | locus YLR342W, strain FKS1, active compounds read low 1.03 | locus YLR357W, strain rsc2, active compounds read low 1.04 | locus YLR370C, strain arc18, active compounds read low 1.03 | locus YLR384C, strain iki3, active compounds read low 1.03 | locus YML120C, strain ndi1, active compounds read low 0.969 | locus YMR058W, strain fet3, active compounds read low 1.04 | locus YMR125W, strain sto1, active compounds read low 1.04 | locus YMR129W, active compounds read low 1.02 | locus YMR205C, strain PFK2, active compounds read low 1.01 | locus YMR231W, strain pep5, active compounds read low 1 | locus YNL071W, strain lat1, active compounds read low 1.02 | locus YNL183C, strain NPR1, active compounds read low 0.946 | locus YNL209W, strain ssb2, active compounds read low 1.02 | locus YNL248C, strain rpa49, active compounds read low 1.04 | locus YNL322C, strain KRE1 (second series), active compounds read low 1.04 | locus YNR049C, strain mso1, active compounds read low 0.998 | locus YOR001W, strain rrp6, active compounds read low 0.943 | locus YOR070C, strain gyp1, active compounds read low 1.03 | locus YOR080W, strain dia2, active compounds read low 1.01 | locus YOR083W, strain WHI5, active compounds read low 0.992 | locus YOR106W, strain vam3, active compounds read low 1.02 | locus YOR231W, strain MKK1, active compounds read low 1.04 | locus YOR265W, strain rbl2, active compounds read low 1.01 | locus YOR270C, strain vph1, active compounds read low 0.864 | locus YOR290C, strain snf2, active compounds read low 1.05 | locus YPL051W, strain arl3, active compounds read low 1.04 | locus YPL078C, strain atp4, active compounds read low 1.04 | locus YPL106C, strain sse1, active compounds read low 1.06 | locus YPL240C, strain hsp82, active compounds read low 1.01 | locus YPL256C, strain CLN2, active compounds read low 1.08

COC(=O)c1c(C)[nH]c(C)c1C(=O)c1ccccc1Cc1ccccc1
inactive: locus YAL040C, strain CLN3, active compounds read low 0.995 | locus YCL061C, strain MRC1 (second series), active compounds read low 1 | locus YDR363W, strain ESC2, active compounds read low 1.02 | locus YER002W, strain NOP16, active compounds read low 0.984 | locus YGR078C, strain PAC10, active compounds read low 0.989 | locus YGR229C, strain SMI1, active compounds read low 1.06 | locus YNL153C, strain GIM3, active compounds read low 0.987 | locus YNL175C, strain NOP13, active compounds read low 0.986 | locus YNL197C, strain WHI3, active compounds read low 0.983 | locus YNL224C, strain SQS1, active compounds read low 0.983 | locus YNL322C, strain KRE1, active compounds read low 1.01 | locus YOR083W, strain WHI5 (second series), active compounds read low 0.964 | locus YPL055C, strain LGE1, active compounds read low 1.01 | locus YPL241C, strain CIN2, active compounds read low 1
